# Inconclusive results are not listed. Where a call stands in place of a potency, no number is given. Activity calls are given as the source filed them. The call rests on the fitted dose curve; in most records, active means well fitted cell-killing curve with a large enough effect in the repeat runs; inconclusive means weak or mixed curves, or effect the other way; inactive means flat fitted curve, though single readings scatter.
# Assay: Caspase-3/7 induction in HepG2 cells by small molecules, qHTS cell viability counter screen (AID 1346981); further: nearly all actives have a fitted effect of over 30% in size
# Conditions: CellTiter-Fluor fluorescence, 17 h; series mostly up to 92.4 µM
# Excerpt: U.S. Tox21 Program National Center for Advancing Translational Sciences [NCATS] NIH Chemical Genomics Center [NCGC] U.S. Environmental Protection Agency [EPA] National Institutes of Environmental Health Sciences [NIEHS] National Toxicology Program [NTP] U.S. Food and Drug Administration [FDA] Tox21 Assay Overview: Apoptosis is a process of programmed cell death and plays a central role in the development of multicellular organisms. It is a highly regulated process and induces cell death by activating caspases, which are the members of cysteine aspartic acid-specific protease (caspase) family. Caspases involved in apoptosis are classified by their mechanism of action as initiator caspases (caspase-2, -8, -9 and -10) and executioner caspases (caspase-3, -6, and -7). Inhibition of apoptosis results in number of cancers, autoimmune diseases, inflammatory diseases and viral infection. To identify small molecule compounds that induce apoptosis, a homogeneous, luminescent Caspase-Glo 3/7 assay was used. Wild type HepG2 cells were used to screen Tox21 libraries for identifying caspase-3/7 activity inducers. Also cytotoxicity of the compounds was tested in parallel by measuring the cell viability using CellTiter-Fluor assay system in the same wells.
# Tox21 Assay Protocol Summary: HepG2 cells were dispensed at 2,000 per well in 5uL of culture medium into white solid bottom 1536-well plates (Corning Life Sciences, Corning, NY) using a Multidrop Combi (Thermo Scientific, Waltham, MA) dispenser. The assay plates were incubated at 37 C and 5% CO2 for 5hr, and then 23nL of compounds dissolved in DMSO and positive control were transferred using a Pintool station ([…], San Diego, CA). The assay plates were incubated at 37C and 5% CO2 for 17hr. For cytotoxicity read, after 16hr incubation at 37C, 1uL CellTiter-Fluor reagent (Promega Corporation, Madison, WI) was added to each well of the assay plates using Flying Reagent Dispenser (FRD, Aurora Discovery, San Diego, CA). After 1hr incubation at 37C and 5% CO2, the fluorescence signal was quantified using a ViewLux plate reader (PerkinElmer, Shelton, CT).
SMILES,Potency,"activity change, negative = cytotoxicity"
C=CC(=O)OCC(C)OCC(C)OCC(C)OC(=O)C=C (stereo not given),inactive,
NCc1ccccc1,inactive,
CC(C(=O)O)c1ccc(-c2ccccc2)c(F)c1 (stereo not given),inactive,
CC(C)(Oc1ccc(Cl)cc1)C(=O)OCCCOC(=O)C(C)(C)Oc1ccc(Cl)cc1,inactive,
Oc1ccc2c(c1)OCO2,inactive,
CCCCCOC(=O)COc1cc(N2C(=O)C3=C(CCCC3)C2=O)c(F)cc1Cl,inactive,
CC1=CCC(C(C)C)C=C1 (stereo not given),inactive,
CC1=CC(=O)/C(=C(/C)O)C(=O)O1,inactive,
CCOc1ccc2[nH]cc(C(=O)NCc3ccccc3)c(=O)c2n1,inactive,
Cc1cccc(Oc2ccccc2)c1,inactive,
CCCCCCOC(=O)CCC,inactive,
CCCCCC(CO)CCC (stereo not given),inactive,
N[C@H]1C(O)O[C@H](CO)[C@H](O)[C@@H]1O (stereo not given in full),inactive,
CC(=O)c1c(C)c([N+](=O)[O-])c(C(C)(C)C)c([N+](=O)[O-])c1C,inactive,
Oc1ccc(C(O)CNCCCCCCNCC(O)c2ccc(O)c(O)c2)cc1O (stereo not given),inactive,
O=C(O)C1CCC(C(=O)O)CC1 (stereo not given),inactive,
Nc1ccc(C(=O)N2CC3CC(CN(Cc4ccccc4)C3)C2)cc1,inactive,
Cc1ccccn1,inactive,
O=C(C(=O)c1ccc(Br)cc1)c1ccc(Br)cc1,,2.21% [at 19 µM] (inactive)
S=C(S)NCCNC(=S)S,inactive,

SMILES,Potency,"activity change, negative = cytotoxicity"
CC(O)C1CCCCC1 (stereo not given),inactive,
CC(C)(C)C1CCCCC1O (stereo not given),inactive,
Cc1ccc(C(=O)C(C)CN2CCCCC2)cc1 (stereo not given),inactive,
CCCCOc1cc(C(=O)OCCN(CC)CC)ccc1N,inactive,
Cc1cc(CC(=O)O)c(C)n1-c1ccc(Cl)cc1,inactive,
Cn1sccc1=O,inactive,
CCCOc1ccc2nc(NC(=O)OC)[nH]c2c1,inactive,
CC(C)(C)C(=O)OCOP(=O)(COCCn1cnc2c(N)ncnc21)OCOC(=O)C(C)(C)C,inactive,
Oc1ccc(Cc2ccccc2)cc1,inactive,
CCOC(=O)CC(C)C,inactive,
CN1CCC(=C2c3ccccc3C=Cc3ccccc32)CC1,inactive,
CC(C)c1ccc2c(C(C)C)cc(C(C)C)c(S(=O)(=O)O)c2c1,inactive,
CCCCCCCCCCCCCCCC(=O)OC/C=C(C)/C=C/C=C(C)/C=C/C1=C(C)CCCC1(C)C,inactive,
O=C(O)Cc1cc(I)c(Oc2ccc(O)c(I)c2)c(I)c1,inactive,
CCN1CCC[C@H]1CNC(=O)c1c(OC)ccc(Br)c1OC,inactive,
CCCCCOC(=O)c1ccc(O)cc1,inactive,
CCN(CC)CCOC(=O)C1(c2ccccc2)CCCC1,inactive,
CC(=O)N(CC(=O)N(C)C)c1ccccc1,inactive,
CCC(=O)OC(C)(C)C1CC=C(C)CC1 (stereo not given),inactive,
N=C(N=C(N)N)N1CCOCC1,inactive,
